Several values for one entry are separate records, joined by “and”; a condition that tells them apart may be missing. Equal entries are not always repeated. Inconclusive results are not listed. Entries that show only a call come without a potency. Activity calls are given as the source filed them. Calls follow the shape of the full dose curve.
The molecules below were run against Acetylcholinesterase (Homo sapiens) (UniProt P22303) (assay: Acetylcholinesterase (AChE) small molecule antagonists: colormetric cell-based qHTS assay (AID 1347395; also: nearly all actives have a fitted effect of over 30% in size; also: potency is read from the fitted curve at half-maximal effect)). Conditions: SH-SY5Y cells AChE activity, colorimetric (Ellman); series mostly up to 115 µM.
How it was run: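 Neuroblastoma line SH-SY5Y supplied the enzyme; cells were preincubated with compound for 30 min at 37 C and 5% CO2. Acetylthiocholine with DTNB was then added for 90 min at 37 C, and thiocholine was measured by colour.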

Chain of Acetylcholinesterase (Homo sapiens) (P22303 whole entry, looked up): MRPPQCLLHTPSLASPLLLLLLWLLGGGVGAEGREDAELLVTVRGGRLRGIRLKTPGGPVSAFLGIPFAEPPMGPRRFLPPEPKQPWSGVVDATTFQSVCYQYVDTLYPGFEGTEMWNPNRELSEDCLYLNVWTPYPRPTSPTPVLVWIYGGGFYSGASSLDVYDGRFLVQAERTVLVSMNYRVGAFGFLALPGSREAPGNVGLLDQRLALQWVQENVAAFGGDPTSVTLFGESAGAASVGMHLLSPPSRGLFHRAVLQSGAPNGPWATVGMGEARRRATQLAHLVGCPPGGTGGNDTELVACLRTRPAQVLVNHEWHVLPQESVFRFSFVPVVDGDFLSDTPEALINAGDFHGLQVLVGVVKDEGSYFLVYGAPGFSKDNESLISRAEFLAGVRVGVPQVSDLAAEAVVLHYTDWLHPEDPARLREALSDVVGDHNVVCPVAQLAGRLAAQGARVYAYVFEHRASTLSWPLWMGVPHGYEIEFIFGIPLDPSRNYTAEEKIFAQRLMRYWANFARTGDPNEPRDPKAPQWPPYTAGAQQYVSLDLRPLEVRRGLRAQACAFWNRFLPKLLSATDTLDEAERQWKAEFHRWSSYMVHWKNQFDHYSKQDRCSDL

SMILES | Potency
CC(=O)c1nccs1 | inactive
CC(=O)OCCOCCOCCOC(C)=O | inactive
CC(CC=O)c1ccccc1 (configuration not stated) | inactive
O=C(c1ccccc1)c1ccc2n1CCC2C(=O)O (configuration not stated) | inactive
Cc1c(NC(=O)c2cccnc2)c(=O)n(-c2ccccc2)n1C | inactive
NC(N)=NC(N)=NCCc1ccccc1 | inactive
CCCCCCCCCCCCCCC | inactive
O=C1OC(c2ccc(O)cc2)(c2ccc(O)cc2)c2ccccc21 | 35.6 µM (active) and 24.5 µM (active)
COC(Cc1ccccc1)OC | inactive
CC1=CC2C3CC(C=C3C)C2C1 (configuration not stated) | inactive
Oc1ccc(OCc2ccccc2)cc1 | inactive
CCCCCCCCCCCCCCCCO | inactive
CCCCCC/C=C/CCCCCCCC(=O)O | inactive
N[C@@H](Cc1cc(I)c(Oc2cc(I)c(O)c(I)c2)c(I)c1)C(=O)O | inactive
COc1ccccc1NC(=O)CC(C)=O | inactive
Nc1ccc([N+](=O)[O-])c(C(F)(F)F)c1 | inactive
CSCC[C@H](NC(=O)[C@H](Cc1c[nH]c2ccccc12)NC(=O)CCNC(=O)OC(C)(C)C)C(=O)N[C@@H](CC(=O)O)C(=O)N[C@@H](Cc1ccccc1)C(N)=O | inactive

What follows are molecules tested against Acetylcholinesterase (Homo sapiens) (UniProt P22303) (assay: Acetylcholinesterase (AChE) small molecule antagonists: enzyme-based qHTS assay (AID 1347397; also: nearly all actives have a fitted effect of over 55% in size)). Conditions: Potency: AChE enzyme activity inhibition; outcome: AChE enzyme activity inhibition; series mostly up to 115 µM.
How it was run: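 First, recombinant human AChE (50 mU/mL as dispensed) received test compound or DMSO. Second, plates stood 30 min at room temperature. Third, DTNB and acetylthiocholine were added, followed by 10 min at room temperature and colorimetric detection.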

SMILES | Potency
c1ccc2cnccc2c1 | inactive
CN(C)c1ccc(C(=N)c2ccc(N(C)C)cc2)cc1 | inactive
CCCCCCC(O)CCCCCCCCCCC(=O)O (configuration not stated) | inactive
COc1cc(/C=C/C(=O)O[C@H]2CC[C@]34C[C@]35CC[C@]3(C)[C@@H]([C@H](C)CCC=C(C)C)CC[C@@]3(C)[C@@H]5CC[C@H]4C2(C)C)ccc1O | inactive
Cc1ccc2oc(CN(Cc3ccccc3)C(=O)Nc3c(F)cc(F)cc3F)c(-c3ccc(Cl)cc3)c2c1 | inactive
CC(C)(C)c1ccc(O)c(O)c1 | inactive
CCOC(=O)NCCC[Si](OCC)(OCC)OCC | inactive
CC(C)[N+](C)(CCOC(=O)C1c2ccccc2Oc2ccccc21)C(C)C | inactive
O=C=NCCCCCCN=C=O | inactive
CC(O)c1ccccc1 (configuration not stated) | inactive
CCCCC[Si](OCC)(OCC)OCC | inactive
O=C1CCCC1 | inactive
NC(=O)c1cccc([N+](=O)[O-])c1 | inactive
CCc1cccc2c3c([nH]c12)C(CC)(CC(=O)O)OCC3 (configuration not stated) | inactive
CC#N | inactive
O=C(OCCCCCCOC(=O)c1ccccc1)c1ccccc1 | inactive

SMILES | Potency
O=C(O)CSCC(=O)NC1CCSC1=O (configuration not stated) | inactive
CCC(=O)C1CC(C(C)C)CC=C1C (configuration not stated) | inactive
CC(C)NC(=O)c1ccccc1N | inactive
CC(=O)c1nccs1 | inactive
CC(=O)OCCOCCOCCOC(C)=O | inactive
CC(CC=O)c1ccccc1 (configuration not stated) | inactive
Cc1c(NC(=O)c2cccnc2)c(=O)n(-c2ccccc2)n1C | inactive
NC(N)=NC(N)=NCCc1ccccc1 | inactive
CCCCCCCCCCCCCCC | inactive
O=C1OC(c2ccc(O)cc2)(c2ccc(O)cc2)c2ccccc21 | inactive
COC(Cc1ccccc1)OC | inactive
CC1=CC2C3CC(C=C3C)C2C1 (configuration not stated) | inactive
CCCCCC/C=C/CCCCCCCC(=O)O | inactive
N[C@@H](Cc1cc(I)c(Oc2cc(I)c(O)c(I)c2)c(I)c1)C(=O)O | inactive
CSCC[C@H](NC(=O)[C@H](Cc1c[nH]c2ccccc12)NC(=O)CCNC(=O)OC(C)(C)C)C(=O)N[C@@H](CC(=O)O)C(=O)N[C@@H](Cc1ccccc1)C(N)=O | inactive

What follows are molecules tested against Acetylcholinesterase (Homo sapiens) (UniProt P22303) (assay: Acetylcholinesterase (AChE) small molecule antagonists: fluorescence cell-based qHTS assay (AID 1347398; also: nearly all actives have a fitted effect of over 50% in size)). Conditions: SH-SY5Y cells; Potency: AChE activity; outcome: AChE activity; series mostly up to 115 µM.
How it was run: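 Homogeneous quantitative HTS format. SH-SY5Y cells seeded at 2,000 per well settle overnight at 37 C. Compound pretreatment runs 30 min (37 C, 5% CO2); substrate/probe mix then reacts 40 min at RT before reading 490/520 nm.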

SMILES | Potency
Nc1nc2c(ncn2COCCO)c(=O)[nH]1 | inactive
C=Cc1ccncc1 | inactive
O=C(NO)C1(NS(=O)(=O)c2ccc(Oc3ccc(F)cc3)cc2)CCOCC1 | inactive
OC[C@@H](O)[C@@H](O)[C@H](O)[C@@H](O)CO | inactive
O=C(c1ccccc1)c1ccc2n1CCC2C(=O)O (configuration not stated) | inactive
Oc1ccc(OCc2ccccc2)cc1 | inactive
CCCCCCCCCCCCCCCCO | inactive
COc1ccccc1NC(=O)CC(C)=O | inactive
Nc1ccc([N+](=O)[O-])c(C(F)(F)F)c1 | inactive

The molecules below were run against Acetylcholinesterase (Homo sapiens) (UniProt P22303) (assay: Acetylcholinesterase (AChE) small molecule antagonists: enzyme-based qHTS assay with human liver microsomes (AID 1347399; also: nearly all actives have a fitted effect of over 60% in size)). Conditions: Potency: qHTS inhibition; outcome: qHTS inhibition; series mostly up to 115 µM.
How it was run: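 Recombinant human AChE (50 mU/mL in the enzyme mix) and human liver microsomes (0.25 mg/mL final) were preincubated with compound and NADPH (0.25 mg/mL final) for 30 min at 37 C. Acetylthiocholine/DTNB was then added; thiocholine was read colorimetrically after 10 min at room temperature.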

SMILES | Potency
c1ccc2cnccc2c1 | inactive
CN(C)c1ccc(C(=N)c2ccc(N(C)C)cc2)cc1 | inactive
Nc1nc2c(ncn2COCCO)c(=O)[nH]1 | inactive
CCCCCCC(O)CCCCCCCCCCC(=O)O (configuration not stated) | inactive
COc1cc(/C=C/C(=O)O[C@H]2CC[C@]34C[C@]35CC[C@]3(C)[C@@H]([C@H](C)CCC=C(C)C)CC[C@@]3(C)[C@@H]5CC[C@H]4C2(C)C)ccc1O | inactive
Cc1ccc2oc(CN(Cc3ccccc3)C(=O)Nc3c(F)cc(F)cc3F)c(-c3ccc(Cl)cc3)c2c1 | inactive
CC(C)(C)c1ccc(O)c(O)c1 | inactive
CCOC(=O)NCCC[Si](OCC)(OCC)OCC | inactive
CC(C)[N+](C)(CCOC(=O)C1c2ccccc2Oc2ccccc21)C(C)C | inactive
C=Cc1ccncc1 | inactive
O=C=NCCCCCCN=C=O | inactive
CC(O)c1ccccc1 (configuration not stated) | inactive
O=C(NO)C1(NS(=O)(=O)c2ccc(Oc3ccc(F)cc3)cc2)CCOCC1 | inactive
CCCCC[Si](OCC)(OCC)OCC | inactive
O=C1CCCC1 | inactive
NC(=O)c1cccc([N+](=O)[O-])c1 | inactive
CCc1cccc2c3c([nH]c12)C(CC)(CC(=O)O)OCC3 (configuration not stated) | inactive
OC[C@@H](O)[C@@H](O)[C@H](O)[C@@H](O)CO | inactive
CC#N | inactive
O=C(OCCCCCCOC(=O)c1ccccc1)c1ccccc1 | inactive

SMILES | Potency
O=C(O)CSCC(=O)NC1CCSC1=O (configuration not stated) | inactive
CCC(=O)C1CC(C(C)C)CC=C1C (configuration not stated) | inactive
CC(C)NC(=O)c1ccccc1N | inactive
CC(=O)c1nccs1 | inactive
CC(=O)OCCOCCOCCOC(C)=O | inactive
CC(CC=O)c1ccccc1 (configuration not stated) | inactive
O=C(c1ccccc1)c1ccc2n1CCC2C(=O)O (configuration not stated) | inactive
Cc1c(NC(=O)c2cccnc2)c(=O)n(-c2ccccc2)n1C | inactive
NC(N)=NC(N)=NCCc1ccccc1 | inactive
CCCCCCCCCCCCCCC | inactive
O=C1OC(c2ccc(O)cc2)(c2ccc(O)cc2)c2ccccc21 | inactive
COC(Cc1ccccc1)OC | inactive
CC1=CC2C3CC(C=C3C)C2C1 (configuration not stated) | inactive
Oc1ccc(OCc2ccccc2)cc1 | inactive
CCCCCCCCCCCCCCCCO | inactive
CCCCCC/C=C/CCCCCCCC(=O)O | inactive
N[C@@H](Cc1cc(I)c(Oc2cc(I)c(O)c(I)c2)c(I)c1)C(=O)O | inactive
COc1ccccc1NC(=O)CC(C)=O | inactive
Nc1ccc([N+](=O)[O-])c(C(F)(F)F)c1 | inactive
CSCC[C@H](NC(=O)[C@H](Cc1c[nH]c2ccccc12)NC(=O)CCNC(=O)OC(C)(C)C)C(=O)N[C@@H](CC(=O)O)C(=O)N[C@@H](Cc1ccccc1)C(N)=O | inactive

Reference: PubChem BioAssay (Tox21)
